Assay results taken from the supplement of paper PMC11417369.
± gives the standard deviation of the averaged measurements. Over roughly 25,000 sequences, “ln(normalized median fluorescence intensity)” has its median near 8.9; the highest 2% begin near 10. Many of the other results were omitted from the sample, so the highest values are more common in it than they were.

Tested on: PfAP2-LT AP2 domain (GST-tagged)
Assay: gcPBM binding intensity (ln(normalized median fluorescence intensity)); higher = stronger DNA binding
How it was run: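 DNA-binding domains from P. falciparum, fused to GST and produced in E. coli, were put on an Agilent 4 × 180k double-stranded probe array for 1 h in 1× PBS holding 1% milk, 0.2 mg/ml BSA, 0.5% salmon testes DNA and 0.03% Triton X-100. Probes were primer-extended, 36 bp long and drawn from intergenic genomic regions, with negative controls included. After Alexa488 anti-GST antibody detection and a 488 nm scan, binding intensity was set as the highest Masliner-normalised natural-log median intensity across replicate spots of either probe orientation.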

Sequence | gcPBM binding intensity (ln)
AAAAAAAAAAAAAACACACACACACGCACATATACA [CACACA_site7288] | 10.1 ± 0.3
TACCCACTAAAATACACACACACACCCACATATATA [CACACA_site6141] | 10 ± 0.42
TACAATTGTAAAGGCGCACACATATATATATATATA [CACACA_site1392] | 10.3 ± 0.23
AAAAAAAAAAAAAACACACAAACAAATGAATAAATA [CACACA_site3300] | 8.99 ± 0.54
AACAAAATTGAAGGAACACACATACATATTTATATA [CACACA_site6227] | 9.07 ± 0.41
AAAAATAAAAAAAACACACATACCTTATTTTTGTTC [CACACA_site2634] | 8.98 ± 0.42
ATATGAAGTATCGAATTAAGGGCAACAAATAAATTA [CACACA_negctrl_site1116] | 8.76 ± 0.57
ATATCTATGTTTATCTCGAATAACTTAAAAAATTAT [CACACA_negctrl_site1131] | 8.45 ± 0.45
AATAAATATATATACACACCCATATATATATATATA [CACACA_site2595] | 9.73 ± 0.014
ATAATTGTTTCTTTCTCCTTTTTATTTCATTTTAAA [CACACA_negctrl_site964] | 8.68 ± 0.41
GGGTATATATTATTATGTACACATGTATAAAATAAG [XGTACX_site2633] | 8.8 ± 0.52
TATATTTATATATGTTGTACTCTCCAATAATATTCC [XGTACX_site4438] | 8.76 ± 0.52
AAACAAAAAAAATAAGCACACATATATATATATATA [CACACA_site8173] | 9.6 ± 0.57
TAAATTATCTTTTTATGTACTTATTTTTATTATTTT [XGTACX_site3158] | 8.73 ± 0.55
TAACATATTAATAACATATTTATAATATATTAATAA [TGCATGCA_negctrl_site243] | 8.34 ± 0.43
AACTTTGGCAAACACACACACACACCCACACCCACA [CACACA_site588] | 10.1 ± 0.42
TAACACATAAATAAATATATACATATATATAAAATA [CACACA_negctrl_site375] | 8.81 ± 0.46
ATCAAAAACATACCTACACACACAATATGTATATAT [CACACA_site9171] | 9.51 ± 0.28
AATTTGATTATAAATTGTACATATATATATTAAAAG [XGTACX_site5461] | 8.66 ± 0.35
CGTGGGAGCAGACACACACACACACGCATATTTATA [CACACA_site6290] | 9.89 ± 0.45
AATATAAATAATGTTAAACACACATACCGATATATA [CACACA_site8869] | 9.02 ± 0.45
CATCACCTTTTTAAATGTACGCATAATACCAAAAAA [XGTACX_site1587] | 8.6 ± 0.48

Sequence | gcPBM binding intensity (ln)
CATATAAAAATGTGCACACACACACCGATATATATT [CACACA_site4940] | 9.95 ± 0.17
TTATTTTCTTTTTCTTGTACACACATAATATGGATG [XGTACX_site1481] | 9.17 ± 0.54
AGGAATATAAAGTGCACACATAATTTGGGGGCAAAA [CACACA_site258] | 9.25 ± 0.44
TCTTTATTATTCGCCACACACATATAAATATAAATA [CACACA_site7441] | 8.93 ± 0.4
ACATATAAATTATATACACACAATAATATATATATA [CACACA_site1384] | 9.01 ± 0.39
CACATACACCCATACACACACATATATATTAAGATA [CACACA_site4459] | 9.57 ± 0.38
GGCATACACGAACACACACACACACGCACATATATA [CACACA_site6426] | 10.5 ± 0.36
AACAGACATAGAAACACACATACATACATACATACA [CACACA_site2479] | 9.53 ± 0.65
ATAATTATATAAATATATATAATATATATATGAAAA [XGTACX_negctrl_site357] | 8.58 ± 0.58
ACTTGTAAGAAACACACACACACACCGATATATATA [CACACA_site4594] | 10.1 ± 0.31
CATACACCCATACATACACACATACATATATATATA [CACACA_site8591] | 9.62 ± 0.15
CATAAATCAGCCATAACACACATACATATATACATA [CACACA_site8025] | 9.28 ± 0.42
ATAAAATGAACAAACACACACACATATATATATATA [CACACA_site2402] | 10.2 ± 0.13
ATAAATGACAGACACACACACAAAAAAAAAAAACAA [CACACA_site2626] | 9.84 ± 0.57
AACTTACTTGGACATACACACATATATATATATATA [CACACA_site2978] | 9.78 ± 0.3
ACCTACATAACATACACACGCATATATATAATTTTA [CACACA_site2847] | 9.22 ± 0.33
ATTTGGCAGAAACACACACACACACCCACCCACATA [CACACA_site589] | 10.2 ± 0.35
TTTATTCTTGAGTATTGTACATATGTGTTTGTATAT [XGTACX_site5706] | 8.93 ± 0.45
AACATAATAAAAAAACGTACATAATTTTATATACAT [XGTACX_site6602] | 8.87 ± 0.41
TATACTCATATATAAACACACAAAAAAAAAAAAAAA [CACACA_site5165] | 8.72 ± 0.45
AAAAAAAAAAAATACACACAAACACAAATTAAATAA [CACACA_site3809] | 9.32 ± 0.32
AAAAAATATATATCACGTGGTAATATATATATATAT [XGTACX_negctrl_site252] | 9.16 ± 0.14
